Bioassay records: PubChem, National Center for Advancing Translational Sciences (NCATS)
L3MBTL1 block: inhibitors of human L3MBTL1 | actives 0.66% (n = 230,000) | AID 485360 | AlphaScreen L3MBTL1–H3K9me1 peptide binding | Q9Y468 | Potency, µM (titrated, usually from 57.1 µM), for inactives: at the top dose activity, negative = inhibition, usual class: inhibitors; note: % is set by controls: 0 for no effect and ±100 for the full control effect; nearly all actives have a fitted effect of over 60% in size
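L3MBTL1 50 nM + b-AHA-H3(1-15)K9me1 75 nM, 30 min RT; compound added, 30 min RT; streptavidin donor/Ni-chelate acceptor beads 10 ug/mL each final, 30 min RT dark; AlphaScreen read.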
JMJD2A Tudor inh: JMJD2A Tudor domain (human) inhibition | AID 504339 | O75164 | AlphaScreen JMJD2A-Tudor / H3K4me3 peptide binding | Potency, µM (series often up to 114 µM), without a hit: top-dose activity change, negative = inhibition, usual class: inhibitors | actives 4.4% (n = 390,000); note: % is set by controls: 0 for no effect and ±100 for the full control effect; nearly all actives have a fitted effect of over 50% in size
G9a inh: G9a (human) methyltransferase inhibition; Q96KQ7; G9a H3K9 monomethylation, AlphaScreen, 2 h; Potency, µM (series often up to 102 µM), without a hit: at the highest dose activity, negative = inhibition, usual class: inhibitors; actives 8.8% (n = 350,000); AID 504332; note: % is set by controls: 0 for no effect and ±100 for the full control effect; nearly all actives have a fitted effect of over 75% in size
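Enzyme 20 nM + cpd, 15 min RT; add b-H3K9 pep 500 nM / SAM 20 uM; 2 h RT; anti-H3K9me1 Ab 0.5 ug/mL + SA donor / anti-rabbit acceptor beads 20 ug/mL each, 10 min; AlphaScreen read.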
HP1b binding inh: HP1-beta chromodomain-methylated histone interaction inhibition | P83916 | AlphaScreen HP1-beta / biotin-H3K9me3 peptide binding | Potency, µM (titrated, usually from 114 µM), for the others: at the highest dose activity change, negative = inhibition, hits mostly inhibitors | actives 0.56% (n = 390,000) | AID 540317; note: nearly all actives have a fitted effect of over 70% in size
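AlphaScreen: HP1-beta (50 nM) preformed 30 min with biotin-H3(1-18)K9me3 peptide (50 nM) in PBS pH 7.4, 0.01% Tween-20. Compound added for 30 min at RT, then streptavidin donor/nickel chelate acceptor beads (10 ug/mL) for 30 min.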
BAZ2B inh: BAZ2B (human) inhibition; Q9UIF8; AlphaScreen BAZ2B-H3K14Ac peptide displacement; Potency, µM (top dose mostly 114 µM), for inactives: at the highest dose activity change, negative = inhibition, hits mostly inhibitors; actives 4.4% (n = 360,000); note: % is set by controls: 0 for no effect and ±100 for the full control effect; nearly all actives have a fitted effect of over 60% in size
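In this displacement format the biotinylated H3(5-23) peptide acetylated at Lys14 serves as ligand at 50 nM, with BAZ2B at 50 nM in PBS pH 7.4 containing 0.01% Tween-20. Donor and acceptor beads are 10 ug/mL final.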
* = called active by the depositor; ! = not active in a repeat; [ ] = remark or other dose. Hits are enriched below; roughly 11% of the tested compounds scored in any of these assays. Calls come from the whole dose curve; as a rule, active = well fitted inhibition curve with a large enough effect; inconclusive = small, poorly fitted or top-dose-only effect; inactive = no such curve, though single readings can be large or run the other way. Potency is the fitted concentration of half-maximal effect.

Screening Cc1ccccc1Nc1nc(CSc2nnnn2-c2ccccc2)cs1 returned JMJD2A Tudor inh -26%, G9a inh 40µM*, HP1b binding inh 6% and BAZ2B inh -6%.
`CCOc1ccc(N=Cc2c(O)cc(C)oc2=O)cc1` gave L3MBTL1 block -2%, JMJD2A Tudor inh -21%, G9a inh -35%, HP1b binding inh 38% and BAZ2B inh -4%.
For O=C1CN(C(=O)COc2ccc(Cl)cc2Cl)C(c2ccccc2)c2cc(F)ccc2N1 (configuration not stated) the results were JMJD2A Tudor inh -22%, G9a inh -17%[59 µM], HP1b binding inh 26% and BAZ2B inh -13%.
`CCCn1c(N)c(C(=O)CSc2nnc(-c3cccs3)n2C2CC2)c(=O)[nH]c1=O` gave L3MBTL1 block 1%, JMJD2A Tudor inh -5% and HP1b binding inh 15%.
Screening Cc1cc(C)c(CSc2nnc(C)n3c2cc2occc23)c(C)c1 returned JMJD2A Tudor inh inconclusive, G9a inh inconclusive, HP1b binding inh inconclusive and BAZ2B inh 40µM*.
Screening COc1ccc(C(=O)Nc2ccc(NC(=O)c3ccccc3OC)nc2)cc1 returned JMJD2A Tudor inh -9%, G9a inh -12%, HP1b binding inh 31% and BAZ2B inh -14%.
For COc1ccc(-c2sc3ccccc3c2-c2ccc(OCCN(C)C)cc2)cc1 the results were L3MBTL1 block 0%, JMJD2A Tudor inh 35µM* and HP1b binding inh inconclusive.
Screening CCOc1ncccc1C(=O)OCC(=O)c1ccc(F)cc1 returned L3MBTL1 block 18%, JMJD2A Tudor inh 20µM*, G9a inh 33%, HP1b binding inh 8% and BAZ2B inh 11%.
For CC(C)(C)OC(=O)n1c2ccsc2c2cnn(Cc3ccccc3F)c(=O)c21 the results were JMJD2A Tudor inh -18%.
For c1ccc(C2=Nn3c(nnc3-c3ccccn3)SC2)cc1 the results were L3MBTL1 block inconclusive, JMJD2A Tudor inh -31%[57.1 µM], G9a inh inconclusive, HP1b binding inh 68% and BAZ2B inh 28µM*.
CCOc1ccc(NC(=O)C2CCN(S(=O)(=O)c3c(C)noc3/C=C/c3cccs3)CC2)cc1 was read as JMJD2A Tudor inh -7%, G9a inh -33%[59 µM] and HP1b binding inh 15%.
Screening COc1ccccc1NS(=O)(=O)c1cc(NC(=O)CCNC(C)=O)ccc1N1CCCCC1 returned L3MBTL1 block -9%, JMJD2A Tudor inh inconclusive, G9a inh 4%[0.501 µM], HP1b binding inh -10% and BAZ2B inh -30%.
Brc1ccc2[nH]c3nc(SCCN4CCOCC4)nnc3c2c1 was read as L3MBTL1 block 2%, JMJD2A Tudor inh 79µM*!, G9a inh 40µM*, HP1b binding inh 6% and BAZ2B inh -12%.
For CCOCCCNCC(=O)Nc1ccc(OC(F)(F)F)cc1 the results were JMJD2A Tudor inh 40µM*, G9a inh 50µM*, HP1b binding inh inconclusive and BAZ2B inh 79µM*.
`O=C(O)Cc1ccccc1C(=O)O` gave L3MBTL1 block 4%, JMJD2A Tudor inh -15%, G9a inh 8%[59 µM], HP1b binding inh 37% and BAZ2B inh -4%.
`COc1ccc(C(C)=O)cc1COC(=O)CSC(C)C(=O)Nc1cc(C)on1` (configuration not stated) gave L3MBTL1 block 0%, JMJD2A Tudor inh -1%, G9a inh -31%, HP1b binding inh 9% and BAZ2B inh 0%.
Screening O=C(CSc1nc(=O)[nH]c2c1CCCC2)Nc1ccccc1C(F)(F)F returned JMJD2A Tudor inh -7%, G9a inh -2%[59 µM], HP1b binding inh 85% and BAZ2B inh 14%.
For C#CCOCCOCCOCCNc1nc(N2CCOCC2)nc(N2CCN(C(=O)[C@H](CCCN=C(N)N)n3cc(C(N)[C@@H](C)CC)nn3)CC2)n1 (some centres not stated) the results were L3MBTL1 block 11%, JMJD2A Tudor inh -20% and HP1b binding inh 28%.
`O=C(NC(=S)Nc1ccc2cn[nH]c2c1)c1ccccc1` gave L3MBTL1 block 6%, JMJD2A Tudor inh -8%, G9a inh 45µM*, HP1b binding inh 18% and BAZ2B inh -2%.
Screening Cc1cc(OCC(=O)Nc2ccc(S(=O)(=O)N3CCN(C)CC3)cc2)cc(C)c1Cl returned L3MBTL1 block -5%[11.4 µM], JMJD2A Tudor inh 50µM*, G9a inh inconclusive, HP1b binding inh -17% and BAZ2B inh 50µM*.
`N#CN=c1snc(-c2ccccc2Cl)n1-c1ccccc1Cl` gave JMJD2A Tudor inh -9%[57.1 µM] and HP1b binding inh 5%[57 µM].
COc1cc(/C=C(/C#N)c2nc3ccccc3[nH]2)ccc1OCC(=O)Nc1ccccc1C(C)C was read as L3MBTL1 block -6%, JMJD2A Tudor inh -16%, G9a inh 27%[0.501 µM], HP1b binding inh 18% and BAZ2B inh 50µM*.
For COc1cc(CC(=O)Nc2ccc3c(c2)CCC3)cc(OC)c1OC the results were L3MBTL1 block 2%, JMJD2A Tudor inh -16%, G9a inh 4%[59 µM], HP1b binding inh 28% and BAZ2B inh 2%.
For CCCCN(CC)CCCNC(=S)Nc1ccc2nc3n(c(=O)c2c1)CCCCC3 the results were L3MBTL1 block 4%, JMJD2A Tudor inh -14%, G9a inh 45µM*, HP1b binding inh 13% and BAZ2B inh 3%.
O=C(OCC(=O)N(Cc1ccccc1)Cc1ccccc1)c1ccccc1NCCO was read as L3MBTL1 block 17%, JMJD2A Tudor inh 16%, G9a inh 40µM*, HP1b binding inh 72% and BAZ2B inh 6%.
`CCC(C)(C(=O)NC1CCCC1)N(C)C(=O)c1ccccn1` (configuration not stated) gave JMJD2A Tudor inh -8%, G9a inh 23%[59 µM], HP1b binding inh 26% and BAZ2B inh -6%.
For CCOc1ccc(OCC)c(NC(=O)CCc2nc3cccnc3n2Cc2cccs2)c1 the results were JMJD2A Tudor inh -21%, G9a inh -5%[59 µM], HP1b binding inh 34% and BAZ2B inh -15%.
For CN(C)CC(C)(C)CNS(=O)(=O)c1ccc(Cl)c(Cl)c1 the results were L3MBTL1 block 3%, JMJD2A Tudor inh 18µM*!, G9a inh inconclusive, HP1b binding inh -11% and BAZ2B inh inconclusive.
